Reference: PubChem BioAssay AID1159580 (chemical genetic matrix, 2015)
Out of some 5,500 compounds screened, about 2,000 (36%) were called active. Roughly 18% stayed inconclusive and do not appear here. Cut-off read from the data, not from the text of the source: active = normalized growth mostly below about 0.91 (no sharp cut-off); inconclusive = no clear call, values can overlap the other calls; inactive = mostly above about 0.92. The list shows a part of the results.

Test: chemical genetic growth profiling, strain panel (AID 1159580);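 note: tested at 20 µM; growth read once vehicle control cultures reached saturation at 30 °C; 1 = growth at the plate median or of vehicle wells; lower values mean less growth of the strain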
Settings: S. cerevisiae deletion strains, growth OD

Measured: normalized growth

COc1ccc(-c2cc(=O)c3c(OC)cccc3o2)cc1
inactive: locus YBR021W, strain FUR4, stronger effect = lower value 0.978 | locus YBR229C, strain ROT2, stronger effect = lower value 1.04 | locus YCL029C, strain bik1, stronger effect = lower value 1.05 | locus YDL035C, strain GPR1, stronger effect = lower value 1.03 | locus YDL074C, strain BRE1, stronger effect = lower value 1.09 | locus YDL101C, strain DUN1, stronger effect = lower value 1.03 | locus YDL185W, strain tfp1, stronger effect = lower value 1.02 | locus YDL192W, strain arf1, stronger effect = lower value 1.06 | locus YDR101C, strain arx1, stronger effect = lower value 1.01 | locus YDR162C, strain NBP2, stronger effect = lower value 1.05 | locus YDR318W, strain mcm21, stronger effect = lower value 1.03 | locus YDR388W, stronger effect = lower value 1.04 | locus YDR502C, strain sam2, stronger effect = lower value 1.01 | locus YER110C, stronger effect = lower value 1.02 | locus YER155C, strain BEM2, stronger effect = lower value 1.03 | locus YER167W, strain BCK2, stronger effect = lower value 1.04 | locus YGL078C, strain dbp3, stronger effect = lower value 0.944 | locus YGL086W, strain mad1, stronger effect = lower value 1.01 | locus YGL248W, strain PDE1, stronger effect = lower value 1.05 | locus YGR135W, strain pre9, stronger effect = lower value 1 | locus YGR252W, strain gcn5, stronger effect = lower value 0.89 | locus YHR079C, strain IRE1 (second series), stronger effect = lower value 1.02 | locus YHR094C, strain hxt1, stronger effect = lower value 1.01 | locus YHR129C, strain ARP1, stronger effect = lower value 1.06 | locus YHR200W, strain rpn10, stronger effect = lower value 1.04 | locus YIL066C, strain RNR3, stronger effect = lower value 1.06 | locus YIL073C, strain SPO22, stronger effect = lower value 1.11 | locus YIL125W, strain kgd1, stronger effect = lower value 1.04 | locus YIR030C, strain dcg1, stronger effect = lower value 1.05 | locus YJL095W, strain BCK1, stronger effect = lower value 1.1 | locus YJL134W, strain LCB3, stronger effect = lower value 1.04 | locus YJL168C, strain set2, stronger effect = lower value 1.03 | locus YJL187C, strain SWE1 (second series), stronger effect = lower value 1.03 | locus YJR043C, strain POL32, stronger effect = lower value 1.04 | locus YJR075W, strain HOC1, stronger effect = lower value 1.06 | locus YKL009W, strain mrt4, stronger effect = lower value 0.911 | locus YKL068W, stronger effect = lower value 1.02 | locus YKL085W, strain MDH1 (second series), stronger effect = lower value 1.04 | locus YKL085W, strain MDH1, stronger effect = lower value 1.04 | locus YKR001C, strain vps1, stronger effect = lower value 1.09 | locus YLR039C, strain RIC1, stronger effect = lower value 1.28 | locus YLR058C, strain SHM2, stronger effect = lower value 1.03 | locus YLR102C, strain apc9, stronger effect = lower value 1.02 | locus YLR262C, strain YPT6, stronger effect = lower value 1.21 | locus YLR268W, strain sec22, stronger effect = lower value 1.02 | locus YLR371W, strain rom2, stronger effect = lower value 1.06 | locus YLR418C, strain cdc73, stronger effect = lower value 1.12 | locus YML016C, strain PPZ1, stronger effect = lower value 1.05 | locus YML032C, strain rad52, stronger effect = lower value 0.998 | locus YML124C, strain tub3, stronger effect = lower value 1.03 | locus YMR078C, strain ctf18, stronger effect = lower value 1.03 | locus YMR223W, strain ubp8, stronger effect = lower value 1.01 | locus YMR307W, strain GAS1, stronger effect = lower value 1.22 | locus YNL067W, strain RPL9B, stronger effect = lower value 1.04 | locus YNL153C, strain GIM3, stronger effect = lower value 1.02 | locus YNL233W, strain BNI4, stronger effect = lower value 1.08 | locus YNL250W, strain rad50, stronger effect = lower value 1.05 | locus YNL271C, strain bni1, stronger effect = lower value 1.04 | locus YNL298W, strain CLA4, stronger effect = lower value 0.98 | locus YNL307C, strain MCK1, stronger effect = lower value 1.03 | locus YNL322C, strain KRE1, stronger effect = lower value 1.04 | locus YNR052C, strain pop2, stronger effect = lower value 1.01 | locus YOL006C, strain TOP1, stronger effect = lower value 1.25 | locus YOL012C, strain htz1 1.26 | locus YOL147C, strain pex11, stronger effect = lower value 1.03 | locus YOR061W, strain CKA2, stronger effect = lower value 1.05 | locus YOR069W, strain VPS5, stronger effect = lower value 1.04 | locus YOR136W, strain idh2, stronger effect = lower value 1.03 | locus YOR144C, strain elg1, stronger effect = lower value 1.01 | locus YOR184W, strain ser1, stronger effect = lower value 1.01 | locus YOR316C, strain cot1, stronger effect = lower value 1.02 | locus YPR119W, strain clb2, stronger effect = lower value 1.05 | locus YPR141C, strain kar3, stronger effect = lower value 1.05 | locus YPR163C, strain tif3, stronger effect = lower value 1.02 | locus YPR167C, strain met16, stronger effect = lower value 1.02 | strain wtn01, stronger effect = lower value 1.01
